Experimental data: PubChem BioAssay AID2599 (Sanford-Burnham Center for Chemical Genomics, 2010)
Screen size: about 330,000 compounds; about 5,800 (1.8%) were called active.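 The calls were made as follows: active = inhibition above about 50% at the single tested dose (limit read from the data); inactive = the rest.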 This excerpt belongs to a sample that is enriched for actives.

These compounds were tested against Sentrin-specific protease 6 (Homo sapiens) (UniProt Q9GZR1) (assay: inhibition of human SENP6 catalytic domain – biochemical, luminescence, uHTS, primary screen (AID 2599;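 also: plate controls were DMSO wells with enzyme for no effect and DMSO wells lacking enzyme for full effect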)). Conditions: Recombinant SENP6 catalytic domain, aminoluciferin luminescence; at 10 µM; hits give high values.
Sequence of Sentrin-specific protease 6 (Homo sapiens) (Q9GZR1 628-1112 limits assumed): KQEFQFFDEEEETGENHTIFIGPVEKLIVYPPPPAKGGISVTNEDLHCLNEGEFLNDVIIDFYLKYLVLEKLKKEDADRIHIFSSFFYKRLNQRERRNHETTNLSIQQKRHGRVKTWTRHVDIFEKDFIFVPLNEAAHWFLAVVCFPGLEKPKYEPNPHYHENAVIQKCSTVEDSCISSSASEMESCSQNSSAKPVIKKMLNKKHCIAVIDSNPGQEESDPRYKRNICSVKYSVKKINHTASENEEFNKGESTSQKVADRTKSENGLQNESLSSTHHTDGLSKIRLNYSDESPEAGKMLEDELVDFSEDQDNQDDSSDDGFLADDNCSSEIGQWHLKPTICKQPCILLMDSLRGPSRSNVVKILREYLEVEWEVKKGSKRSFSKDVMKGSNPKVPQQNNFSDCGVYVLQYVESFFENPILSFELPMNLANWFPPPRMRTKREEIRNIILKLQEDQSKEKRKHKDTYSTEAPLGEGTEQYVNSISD
With `COc1ccc2c(C)cc(SCC(=O)NCC3CCCO3)nc2c1` (stereo not drawn) the inhibition was 2.3% (inactive).
With `CCn1c(=S)sc2c(=O)n(CC(=O)Nc3cccc(Br)c3)c(C)nc21` the inhibition was 3.55% (inactive).
For `COc1ccc(CNC(=O)COC(=O)c2c(C)nn(-c3ccccc3)c2C)cc1OC`, the inhibition was -8.11% (inactive).
For `COc1ccc(/C=C2\SC(=S)N(CC(=O)NNC(=O)c3ccncc3)C2=O)cc1`, the inhibition was -3.66% (inactive).
With `Cc1ccc(NC(=O)C2CC2)cc1S(=O)(=O)N1CCOCC1` the inhibition was -10.6% (inactive).
`COc1ccc(C(=O)COC(=O)c2ccc([N+](=O)[O-])s2)cc1OC` was tested, and the inhibition was 38.4% (inactive).
With `COc1ccc(Cl)cc1NS(=O)(=O)c1cccc(C(=O)NCC2CCCO2)c1` (stereo not drawn) the inhibition was -6.29% (inactive).
With `COc1cccc(Nc2nc(N)c([N+](=O)[O-])c(NCc3ccco3)n2)c1` the inhibition was -15.6% (inactive).
For `NC(=O)Cc1nc2scc(-c3ccc(Cl)cc3)c2c(=O)[nH]1`, the inhibition was -10.5% (inactive).
In the case of `CCOc1ncccc1C(=O)Nc1ccc(S(=O)(=O)Nc2nc(C)cc(C)n2)cc1`, the inhibition is reported as -19.1% (inactive).
With `Cc1ccc(O)c(CCc2ccccc2)n1` the inhibition was 8.36% (inactive).
For `O=C(OCC(=O)N1CCN(c2ccccc2)CC1)c1ccc([N+](=O)[O-])s1`, the inhibition was 49.4% (inactive).
`N/C(=N\OC(=O)CCC1CCCCC1)c1ccccn1` was tested, and the inhibition was 87.4% (active).
`O=Cc1ccc(Oc2cccc(C(F)(F)F)c2)nc1` was tested, and the inhibition was 7.02% (inactive).
For `CC(C)c1ccccc1OCC(O)CN(CC(O)COc1cccc2ccccc12)C(C)C` (stereo not drawn), the inhibition was -38.4% (inactive).
For `CSc1ccccc1NC(=O)c1cc(C2CC2)on1`, the inhibition was 52% (active).
In the case of `Cc1ccc(-c2nc3ccccc3[nH]2)cc1N`, the inhibition is reported as 91% (active).
`CC(=O)Oc1cccc(C(=O)Nc2ccccc2NC(=O)c2cccc(OC(C)=O)c2)c1` was tested, and the inhibition was 7.29% (inactive).
In the case of `Cc1ccc(S(=O)(=O)NCC(=O)N(CC(=O)NC2CCCCC2)Cc2ccco2)cc1`, the inhibition is reported as 1.15% (inactive).
`Cc1csc(NC(=O)c2ccc(C)s2)n1` was tested, and the inhibition was 0.083% (inactive).
In the case of `Cn1c(-c2ccco2)nc2cc3ccccc3cc21`, the inhibition is reported as 98.6% (active).
With `Cc1cccc(NC(=O)CSc2nnc(CCCCCNC(=O)OC(C)(C)C)o2)c1C` the inhibition was 12.1% (inactive).
For `Cc1ccc2sc(NNC(=O)c3ccc4c(c3)OCCO4)nc2c1C`, the inhibition was 12.7% (inactive).
For `COc1cccc(NC(=O)COC(=O)c2ccc3ccccc3n2)c1`, the inhibition was -3.74% (inactive).
In the case of `c1ccc2sc(NN=C3CCCC3)nc2c1`, the inhibition is reported as 84.1% (active).
For `C/C=C/C=C/C(=O)O`, the inhibition was -2.25% (inactive).
`Cc1cc(NC(=O)c2ccccc2C)no1` was tested, and the inhibition was -1.58% (inactive).
With `Cc1ccc(/C=N/NC(=S)Nc2cccc(S(=O)(=O)N(C)C)c2)o1` the inhibition was -0.431% (inactive).
In the case of `Cc1ccc(C(=O)NNC(=O)c2ccc3c(c2)OCCO3)cc1`, the inhibition is reported as 16.5% (inactive).
With `CCC(C)Cn1c(O)cc2nn(-c3nc4ccccc4s3)c(=O)c-2c1C` (stereo not drawn) the inhibition was -3.5% (inactive).
In the case of `CS(=O)(=O)Nc1ccccc1N=C(c1ccccc1)c1ccccc1`, the inhibition is reported as -6.12% (inactive).
For `N=c1c2c3c(sc2ncn1CCCN1CCOCC1)CCCCC3`, the inhibition was 3.22% (inactive).
In the case of `Cc1cc(C)cc(NC(=O)N2CCCCCCC2)c1`, the inhibition is reported as -8.39% (inactive).
For `Cn1cccc1C(=O)OCC(=O)c1ccc(Br)s1`, the inhibition was 80.6% (active).
In the case of `O=C(/C=C/Sc1ncn[nH]1)c1ccc(Cl)cc1`, the inhibition is reported as -14.2% (inactive).
In the case of `CCOc1ccc(OCC)c(NC(=O)CCS(=O)(=O)c2ccc(C)cc2)c1`, the inhibition is reported as -6.59% (inactive).
For `O=C(COC(=O)c1n[nH]c2ccccc12)Nc1ccccc1Br`, the inhibition was -4.53% (inactive).
For `CCCn1nc(C(=O)OCc2nc(N)nc(Nc3ccccc3C)n2)c2ccccc2c1=O`, the inhibition was -0.795% (inactive).
With `Cc1cccc(Nc2nc3c(S(=O)(=O)c4ccccc4)nnn3c3ccccc23)c1C` the inhibition was -2.12% (inactive).
`COc1ccccc1NC(=O)C(C)OC(=O)c1ccc(-n2cnnn2)cc1` (stereo not drawn) was tested, and the inhibition was -16.5% (inactive).
With `COc1ccc(N=C(C)c2sc3ccccc3c2O)cc1` the inhibition was 82.8% (active).
For `O=C(COC(=O)Cn1[nH]c(=O)c2ccccc2c1=O)Nc1ncc(Cl)cc1Cl`, the inhibition was -4.87% (inactive).
For `Cc1ccc(-c2cn3cc(C)ccc3n2)cc1`, the inhibition was 65.4% (active).
`COc1ccc2[nH]c(C(=O)Nc3ccccc3Cl)cc2c1` was tested, and the inhibition was -36% (inactive).
`CCN(CC)S(=O)(=O)c1ccc(-c2cn3ccc(C)cc3n2)cc1` was tested, and the inhibition was 11.7% (inactive).
`C/C(=N\Nc1nc2ccccc2[nH]1)c1cccs1` was tested, and the inhibition was 60.7% (active).
In the case of `COc1ccccc1CC(=O)Nc1ccc(F)cc1F`, the inhibition is reported as -5.72% (inactive).
With `Cc1cccc(NS(=O)(=O)c2ccc(C)c(C(N)=O)c2)c1` the inhibition was -6.03% (inactive).
For `CC(=O)Nc1ccc(S(=O)(=O)NNC(=O)CCc2ccccc2)cc1`, the inhibition was -9.47% (inactive).
For `COc1cc(SC)ccc1C(=O)Nc1nc(C)cs1`, the inhibition was 97.3% (active).
In the case of `Cc1[nH]n(C)c(=O)c1N=Nc1ccc(S(C)(=O)=O)cc1`, the inhibition is reported as -4.33% (inactive).
In the case of `CC(OC(=O)c1ccc2ccccc2n1)C(=O)c1ccccc1` (stereo not drawn), the inhibition is reported as 65.8% (active).
For `CCc1nn(CCCN2CCN(c3cccc(Cl)c3)CC2)c(=O)n1CCOc1ccccc1`, the inhibition was -12% (inactive).
With `Cc1ccc(-c2cn(S(=O)(=O)c3cccc([N+](=O)[O-])c3)nc2N)cc1` the inhibition was -7.28% (inactive).
`N=c1c2c3c(sc2nc2n1CCCCC2)CCCC3` was tested, and the inhibition was 64.2% (active).
For `CC(C)C(NC(=O)c1cccc(S(=O)(=O)N2CCOCC2)c1)C(=O)NCCc1ccccn1` (stereo not drawn), the inhibition was 0.86% (inactive).
With `Cc1ccccc1NC(=O)CSc1ccc2nnc(-c3ccccn3)n2n1` the inhibition was -3.48% (inactive).
`COc1ccccc1CN(C)C(=O)c1cc2ccccc2o1` was tested, and the inhibition was -15.1% (inactive).
With `COc1ccc(C2C=C(c3ccc(Br)cc3)Nc3nc(NS(C)(=O)=O)nn32)cc1` (stereo not drawn) the inhibition was 3.75% (inactive).
For `c1ccc(Nc2nc(-c3ccncc3)cs2)nc1`, the inhibition was 88.8% (active).
`COc1cccc(-n2c(=S)[nH]c3c(oc4ccccc43)c2=O)c1` was tested, and the inhibition was -5.17% (inactive).
In the case of `CCCCC(CC)CNC(=O)C(=O)C1C(=O)Nc2ccccc21` (stereo not drawn), the inhibition is reported as -18.1% (inactive).
With `COC(=O)c1ccc(NCC(=O)c2ccccc2)cc1` the inhibition was 95.5% (active).
`CC(C)CCNC(=O)Cn1c(=O)oc2cc(S(=O)(=O)N3CC(C)CC(C)C3)ccc21` (stereo not drawn) was tested, and the inhibition was 2.44% (inactive).
In the case of `N/C(=N\OC(=O)c1ccc2c(c1)OCO2)c1ccc(Br)cc1`, the inhibition is reported as 46% (inactive).
For `COc1ccc(S(=O)(=O)NC(C)C(=O)N2CCCCCC2)cc1` (stereo not drawn), the inhibition was -11.4% (inactive).
With `O=C(Nc1ccccc1)Nc1ccccc1C(=O)NCc1ccco1` the inhibition was 75.2% (active).
In the case of `COc1ccc(C/C(C)=N/NC(=O)c2cc(C)oc2C)cc1`, the inhibition is reported as -24.2% (inactive).
`CCc1ccc(NC(=O)COC(=O)c2cccs2)cc1` was tested, and the inhibition was 8.32% (inactive).
`CSc1ccccc1-c1nnc(-c2ccc(Cl)cc2)o1` was tested, and the inhibition was 26.3% (inactive).
`COc1ccc(-c2noc(CNC(=O)C(C)Oc3ccccc3)n2)cc1` (stereo not drawn) was tested, and the inhibition was -14.5% (inactive).
`c1ccc(C[C@H]2CNCCN2CCC23CC4CC(CC(C4)C2)C3)cc1` was tested, and the inhibition was 1.32% (inactive).
With `O=C(Nc1ccccc1)O/N=C1/CCCc2occc21` the inhibition was -12.8% (inactive).
In the case of `COc1ccc(C(CC(=O)c2ccccc2)S(=O)(=O)c2ccccc2)cc1` (stereo not drawn), the inhibition is reported as 59.1% (active).
In the case of `Nc1ccn(CC(=O)N2CCN(c3ccccn3)CC2)c(=O)n1`, the inhibition is reported as -3.83% (inactive).
`O=C(Nc1nc2ccccc2s1)c1ccc2c(c1)OCO2` was tested, and the inhibition was 94.8% (active).
`Cn1cc(CN2CCCC(CO)C2)c(-c2ccc(Oc3ccccc3)cc2)n1` (stereo not drawn) was tested, and the inhibition was -24.4% (inactive).
With `O=C(CCC(=O)OCC(F)(F)C(F)F)NCc1ccccc1` the inhibition was -6.23% (inactive).
`CCN1CCN(c2nc(Nc3cccc(F)c3)nc(N)c2[N+](=O)[O-])CC1` was tested, and the inhibition was -5.24% (inactive).
`CCOC(=O)C1C(=O)NCC1c1ccccc1` (stereo not drawn) was tested, and the inhibition was -10.2% (inactive).
For `COC(=O)c1ccc(S(=O)(=O)N2CCc3ccccc3C2)cc1`, the inhibition was -14.9% (inactive).
`Cc1cccc(-c2noc(-c3ccc(F)cc3)n2)c1` was tested, and the inhibition was 94.2% (active).
For `CCCCC(c1nnnn1CS(=O)(=O)c1ccc(C)cc1)N1CCC(C(N)=O)CC1` (stereo not drawn), the inhibition was -48.9% (inactive).
For `CC(=O)Nc1cccc(-c2nc3ccccc3s2)c1C`, the inhibition was -16.1% (inactive).
`O=C(NCCC1=CCCCC1)C1CCN(Cc2cnn(-c3ccccc3)c2-n2cccc2)CC1` was tested, and the inhibition was 12.3% (inactive).
For `Cc1nnc2n1N=C(c1ccccc1)CS2`, the inhibition was 0.225% (inactive).
`CCc1cc(C(=O)Nc2nnc(C3CC3)s2)sc1C` was tested, and the inhibition was -7.34% (inactive).
`COc1ccc(/C=N/n2c(C)cc(C)cc2=O)cc1` was tested, and the inhibition was -12.1% (inactive).
For `O=C1CCC(=O)N(c2ccccc2)N1`, the inhibition was -18.9% (inactive).
`Cc1ccc(C23CC4CC(CC(C(=O)NCC(=O)O)(C4)C2)C3)cc1` was tested, and the inhibition was -30.4% (inactive).
For `COc1ccc(/C=C2\SC(=O)N(CCC(=O)NCCCn3ccnc3)C2=O)cc1`, the inhibition was 15.6% (inactive).
In the case of `CCn1nccc1C(=O)Nc1ccc(Cl)c(Cl)c1`, the inhibition is reported as 76.6% (active).
For `CCN(CC)c1ccc(C(=O)OCC(=O)c2ccco2)cc1`, the inhibition was -14.3% (inactive).
For `Cc1ccc(SCC(=O)Nc2ncc(C)s2)cc1`, the inhibition was -5.14% (inactive).
In the case of `Cc1nn(C)cc1C(=O)c1ccccc1`, the inhibition is reported as 0.575% (inactive).
`C/C(=C\C(=O)c1cccnc1)Nc1ccc(C)c(C)c1` was tested, and the inhibition was 6.26% (inactive).
`O=C(O)C1OC(C(=O)O)C2C1C(F)(F)C2(F)F` (stereo not drawn) was tested, and the inhibition was -10.3% (inactive).
In the case of `O=C(Cc1ccc(F)cc1)N1CCN=C1SCc1cccc([N+](=O)[O-])c1`, the inhibition is reported as 4.91% (inactive).
